# Measurements published in PubChem BioAssay (Tox21).
# Values without a mark were called inactive. Records with an inconclusive call do not appear. Where a call stands in place of a potency, no number is given. The source made the active and inactive calls. Unless noted, calls follow the shape of the full dose curve.
# Tested on: not listed separately
# Assay: qHTS assay to identify small molecule agonists of the TGF-beta/Smad signaling pathway (AID 1346859; active = well fitted activation curve with a large enough effect in the signal ratio in the repeat runs, not every such curve was filed as active; the % refers to the signal ratio)
# Details: SBE-bla HEK293T, TGF-beta/Smad beta-lactamase reporter, 5 h; series mostly up to 76.8 µM
# Outline: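 SBE-bla HEK 293T, 4,000 cells/well, plated o/n; cpd in DMSO, 5 hr, 37 C/5% CO2; B/G FRET substrate 2 hr RT; ex 405, em 460/530 nm.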
Compound,Potency,activation
COS(=O)(=O)C(F)(F)F,inactive,
OCCNCc1ccccc1,inactive,
CCOCC(O)COc1ccc(NC(=O)CC[S+](C)C)cc1 (stereo not drawn),inactive,
CC(=O)c1cccc([N+](=O)[O-])c1,inactive,
CCCCC1=NC2(CCCC2)C(=O)N1Cc1ccc(-c2ccccc2-c2nn[nH]n2)cc1,inactive,
CCCCCCCN,inactive,
CC(CC=O)c1ccccc1 (stereo not drawn),inactive,
CCOC(=O)C(=O)CCc1ccccc1,inactive,
C[N+](C)(C)CCOC(=O)CCC(=O)OCC[N+](C)(C)C,inactive,
CCCCCCCCO[C@@H]1O[C@H](CO)[C@@H](O)[C@H](O)[C@H]1O,inactive,
c1cc(CCCc2ccncc2)ccn1,inactive,
CCO[C@H](Cc1ccc(OCCc2ccc(OS(C)(=O)=O)cc2)cc1)C(=O)O,inactive,
Cc1cc(C(=O)O)ccc1[N+](=O)[O-],inactive,
CCN(CC)CCNC(=O)c1cc(Br)c(N)cc1OC,inactive,
OC[C@H]1O[C@@H](OCCc2ccc(O)cc2)[C@H](O)[C@@H](O)[C@@H]1O,inactive,
C=C1[C@H]2CC[C@@H]3[C@H]2C(C)(C)CCC[C@]13C,inactive,
C=CCOc1ccccc1OCC(O)CNC(C)C (stereo not drawn),inactive,
CCOC(=O)c1cccnc1,inactive,
CCN(CC)CCOC(=O)C(c1ccccc1)C1CCCCC1 (stereo not drawn),inactive,
Cc1[nH]c(C)c(Cl)c(=O)c1Cl,,0.225% [at 15.8 µM]
O=C(O)CNCC(=O)O,,6.59% [at 6.97 µM]
O=C(CS)Nc1ccccc1,inactive,
Cc1ncc(CO)c(C=O)c1O,inactive,
O=C1CCCCCCCCCCCC(=O)OCCO1,inactive,
CCOc1ccc(O)cc1,inactive,
CCCCCCCCCCCCCCCCOS(=O)(=O)O,inactive,
NCc1ccccc1Sc1ccccc1CO,inactive,

# Molecular target: Thyrotropin-releasing hormone receptor (Homo sapiens) (UniProt P34981)
# Sequence (P34981 whole entry, looked up): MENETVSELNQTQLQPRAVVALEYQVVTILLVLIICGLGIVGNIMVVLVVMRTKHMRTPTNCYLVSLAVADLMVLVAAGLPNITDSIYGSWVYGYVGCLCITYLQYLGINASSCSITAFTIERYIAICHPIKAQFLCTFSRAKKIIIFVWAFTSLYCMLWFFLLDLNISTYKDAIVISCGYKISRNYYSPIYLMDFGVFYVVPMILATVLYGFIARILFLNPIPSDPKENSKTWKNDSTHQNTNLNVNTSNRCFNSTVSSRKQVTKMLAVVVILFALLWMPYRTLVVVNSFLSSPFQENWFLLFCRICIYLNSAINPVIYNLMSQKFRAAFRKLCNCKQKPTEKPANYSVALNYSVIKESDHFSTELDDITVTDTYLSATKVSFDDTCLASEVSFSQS
# Assay: qHTS assay to identify small molecule antagonists of the thyrotropin-releasing hormone receptor (TRHR) signaling pathway (AID 1346877; active = well fitted inhibition curve with a large enough effect in the repeat runs, not every such curve was filed as active)
# Details: TRHR-HEK293, TRH-induced calcium fluorescence, antagonist mode; series mostly up to 51.3 µM
# Outline: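 Kinetic fluorescence (3 min, 1 s resolution) following stimulation with TRH at 1 nM final; HEK293 cells bearing human TRHR; 5 min compound preincubation at RT; concentration-response over 15 points, triplicates.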
Compound,outcome,"activity, negative = inhibition"
O=C(O)c1ccc(S(=O)(=O)O)cc1C(=O)O,inactive,
COS(=O)(=O)C(F)(F)F,inactive,
OCCNCc1ccccc1,inactive,
CCOCC(O)COc1ccc(NC(=O)CC[S+](C)C)cc1 (stereo not drawn),inactive,
CC(=O)c1cccc([N+](=O)[O-])c1,inactive,
CCCCCCCN,inactive,
CC(CC=O)c1ccccc1 (stereo not drawn),inactive,
CCOC(=O)C(=O)CCc1ccccc1,inactive,
C[N+](C)(C)CCOC(=O)CCC(=O)OCC[N+](C)(C)C,inactive,
CCCCCCCCO[C@@H]1O[C@H](CO)[C@@H](O)[C@H](O)[C@H]1O,inactive,
c1cc(CCCc2ccncc2)ccn1,inactive,
CCOC(=O)Cc1cccc2ccccc12,inactive,
Cc1cc(C(=O)O)ccc1[N+](=O)[O-],inactive,
CCN(CC)CCNC(=O)c1cc(Br)c(N)cc1OC,inactive,
OC[C@H]1O[C@@H](OCCc2ccc(O)cc2)[C@H](O)[C@@H](O)[C@@H]1O,inactive,
C=C1[C@H]2CC[C@@H]3[C@H]2C(C)(C)CCC[C@]13C,inactive,
C=CCOc1ccccc1OCC(O)CNC(C)C (stereo not drawn),inactive,
CCOC(=O)c1cccnc1,inactive,
NCC(=O)O,,-3.84% [at 10.5 µM]
CN1Cc2cc(C(=O)N3CCC(C4CCNCC4)CC3)ccc2NC(CC(=O)O)C1=O (stereo not drawn),inactive,
Cc1[nH]c(C)c(Cl)c(=O)c1Cl,,2.83% [at 10.5 µM]
O=C(O)CNCC(=O)O,,-17.8% [at 4.65 µM]
O=C(CS)Nc1ccccc1,inactive,
Cc1ncc(CO)c(C=O)c1O,inactive,
O=C1CCCCCCCCCCCC(=O)OCCO1,inactive,
CCOc1ccc(O)cc1,inactive,
NCCCN1CCOCC1,inactive,
NCc1ccccc1Sc1ccccc1CO,inactive,

# Molecular target: Thyrotropin-releasing hormone receptor (Homo sapiens) (UniProt P34981)
# Assay: qHTS assay to identify small molecule agonists of the thyrotropin-releasing hormone receptor (TRHR) signaling pathway (AID 1346891)
# Details: TRHR-HEK293 calcium fluorescence, agonist mode; series mostly up to 57.6 µM
# Outline: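 Intracellular calcium rise, read as fluorescence every second for 3 min, served as the agonist signal in dye-loaded HEK293 cells expressing TRHR; each compound ran at 15 concentrations in triplicate.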
Compound,Potency,activation
O=C(O)c1ccc(S(=O)(=O)O)cc1C(=O)O,inactive,
COS(=O)(=O)C(F)(F)F,inactive,
OCCNCc1ccccc1,inactive,
CCOCC(O)COc1ccc(NC(=O)CC[S+](C)C)cc1 (stereo not drawn),inactive,
CC(=O)c1cccc([N+](=O)[O-])c1,inactive,
CCCCCCCN,inactive,
CC(CC=O)c1ccccc1 (stereo not drawn),inactive,
CCOC(=O)C(=O)CCc1ccccc1,inactive,
C[N+](C)(C)CCOC(=O)CCC(=O)OCC[N+](C)(C)C,inactive,
CCCCCCCCO[C@@H]1O[C@H](CO)[C@@H](O)[C@H](O)[C@H]1O,inactive,
c1cc(CCCc2ccncc2)ccn1,inactive,
CCOC(=O)Cc1cccc2ccccc12,inactive,
Cc1cc(C(=O)O)ccc1[N+](=O)[O-],inactive,
CCN(CC)CCNC(=O)c1cc(Br)c(N)cc1OC,inactive,
OC[C@H]1O[C@@H](OCCc2ccc(O)cc2)[C@H](O)[C@@H](O)[C@@H]1O,inactive,
C=C1[C@H]2CC[C@@H]3[C@H]2C(C)(C)CCC[C@]13C,inactive,
C=CCOc1ccccc1OCC(O)CNC(C)C (stereo not drawn),inactive,
CCOC(=O)c1cccnc1,inactive,
NCC(=O)O,,-0.0833% [at 11.8 µM]
CN1Cc2cc(C(=O)N3CCC(C4CCNCC4)CC3)ccc2NC(CC(=O)O)C1=O (stereo not drawn),inactive,
Cc1[nH]c(C)c(Cl)c(=O)c1Cl,,-1.18% [at 11.8 µM]
O=C(O)CNCC(=O)O,,0.139% [at 5.23 µM]
O=C(CS)Nc1ccccc1,inactive,
Cc1ncc(CO)c(C=O)c1O,inactive,
O=C1CCCCCCCCCCCC(=O)OCCO1,inactive,
CCOc1ccc(O)cc1,inactive,
NCCCN1CCOCC1,inactive,
NCc1ccccc1Sc1ccccc1CO,inactive,
